Pf Dd2 inh = inhibitors of Plasmodium falciparum Dd2 growth; P. falciparum Dd2 growth, SYBR Green, 72 h; Potency, µM (series often up to 28.9 µM), for inactives: top-dose activity, negative = inhibition, hits mostly inhibitors; hit rate 4.3% among 120,000; AID 1347417; active = well fitted inhibition curve with a large enough effect;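 note: plate controls were DMSO vehicle for no effect and reference drug for full effect; nearly all actives have a fitted effect of over 65% in size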
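Readout: SYBR Green fluorescence, 485 nm excitation, 535 nm emission, after ~16 h lysis at 37C. Before that, Dd2-infected red cells (2.5% hematocrit) grew 72 h with compound, 29 uM top final concentration.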
An asterisk follows results filed as active; i = inactive; [ ] = another dose, or the depositor's remark. The entries come from a sample that favours hits as a whole. Potency is the fitted concentration of half-maximal effect.

SMILES | Pf Dd2 inh
c1ccc(Cc2nnc([C@H]3CCN(CC4CCCCC4)C3)o2)cc1 | i
O=C(c1ccccc1F)N1CCC2(CC1)COc1ccccc1CN2 | 1.1µM*
CN1C(=O)C2(CCN(S(=O)(=O)c3ccc(F)cc3)C2)c2ccccc21 (stereo not given) | -29%
COc1ccccc1N1CCN(C(=O)CN2C(=O)NC(c3ccc(Cl)cc3)C3=C2COC3=O)CC1 (stereo not given) | i
CC(=O)NCc1ccc(-c2cc(NC3CCCC3)nc3[nH]ccc23)nc1 | -24%
Cc1ccc(-c2cc(N3CCC(CNC(=O)c4ccc(=O)[nH]c4)CC3)n[nH]2)cc1 | 13µM*
CN(C)Cc1cc(C[C@@H]2C[C@H](NC(=O)CC(C)(C)C)C2(C)C)no1 | 14µM*
Cc1ccc(-c2noc(CSc3nnc(Cc4ccccc4)n3-c3cccc(C)c3)n2)cc1 | 9%
CN(C)CCNC(=O)c1nc(-c2ccccc2)cc2[nH]ccc12 | i
Cc1ccc(N2CC(c3noc(-c4cnccn4)n3)CC2=O)cc1 (stereo not given) | 19%
Cc1cccc(C(=O)N2C[C@@H](Oc3cccnc3)C[C@H]2C(=O)N2CCOCC2)c1 | 13%
CCNC(=O)N1CCCCCCNC(=O)[C@@H]2CCCC[C@@H]21 | 4%
COc1ccc(-c2nc(C(C)C)nc3c2CCN(C(=O)N(C)C)CC3)cc1 | -23%
O=C(CCC1CCN(C(=O)c2ccccc2F)CC1)NCC1CCCCC1 | -22%
CCc1cccc2c(C(CC(=O)N3CCCC3)c3cccc([N+](=O)[O-])c3)c[nH]c12 (stereo not given) | 7.9µM*
CC(=O)N1CCCC2(COc3ccccc3S(=O)(=O)N2)C1 (stereo not given) | 27%
CCc1ccc(CNC(=O)c2cc(-c3ccc(Br)s3)nc3ccccc23)cc1 | i
C=CCOC(=O)C1=CN(Cc2ccccc2)S(=O)(=O)N=C1C | i
OCCOCCn1cnc(-c2ccccc2)c1-c1ccccc1Cn1cccn1 | -11%
O=C1NC(C(=O)NCc2cccnc2Oc2ccccc2F)CO1 (stereo not given) | i
COc1ccc(N2CCN(C(=O)c3cc4c(=O)n(Cc5ccccc5)ccc4nc3C)CC2)cc1 | -16%
CS(=O)(=O)N1CC[C@@H]2C(=O)NCCCCCCN(Cc3ccncc3)[C@@H]2C1 | -6%
Cc1noc(C)c1S(=O)(=O)N(CC(=O)Nc1ccc(C(F)(F)F)cc1)c1ccc(C(C)C)cc1 | 11µM*
CC(=O)Nc1ccc(C2(C(=O)O)CCCCC2)cc1 | 3%
CCCCN(C)CCCNC(=O)Cn1ncc2c3ccccc3n(Cc3cc(C)ccc3C)c2c1=O | 0.45µM*
SMILES | Pf Dd2 inh
CCOc1ccccc1NC(=O)Cn1c(-c2ccc(F)cc2)nc(C)cc1=O | -19%
CCNCc1ccc(-c2ccc(Cl)cc2)o1 | 13µM*
CC(C)c1noc(-c2cn(C3CCN(C(=O)c4cccc(OC(F)(F)F)c4)C3)nn2)n1 (stereo not given) | 141%
O=C(NC1CCCCC1)C1CN(C(=O)c2cccc(Br)c2)CC12CCOCC2 (stereo not given) | -16%
COc1cc(OC)nc(N2C[C@H]3OC(=O)N(CCN4CCCCC4)[C@H]3C2)n1 | i
O=C(CCc1nnn2c1CN(C(=O)C1CCCC1)CC2)N1CCOCC1 | 19%
CCN(C(=O)CN1C(=O)NC2(CCS(=O)(=O)CC2)C1=O)c1ccccc1 | -19%
COc1ccc(-c2cc(C(=O)N3CCOCC3)c3c(C4CCCN4)nn(C)c3n2)cc1 (stereo not given) | -26%
CCOc1ccc(NC(=O)c2cnn3c2NC(c2ccccc2)=CC3c2cccc(OC)c2OC)cc1 (stereo not given) | 2.5µM*
CN(C)C(=O)c1c[nH]c2cccnc12 | 14%[44.1 µM]
Cc1ccc(NC(=O)N2CCC(CCNC(=O)c3cccc(F)c3)CC2)cc1F | 13µM*
CCc1nc(-c2c3n(c(=O)n(CC(=O)NCCCc4ccccc4)c2=O)CCCC3)no1 | 17%
CCCNC(=O)N1CCC(O)(c2csc(CN3CCN(C)CC3)n2)CC1 | i
Cn1cccc1CN1CCCC2(CNc3ccccc3[S+](=O)([O-])N2)C1 (stereo not given) | -5%
Cc1cc2nc3n(c(=O)c2n1CC(=O)Nc1ccc(Cl)cc1F)CCC3 | i
COc1ccccc1NC(=O)Cn1c(=O)n(-c2cccc(Cl)c2)c(=O)c2sc3ccccc3c21 | i
CCOc1ccccc1C1NC(=O)N(CC(=O)Nc2cc(F)ccc2F)C2=C1C(=O)OC2 (stereo not given) | i
COCCC(=O)NC1CCN(c2cnn(Cc3ccccc3)c(=O)c2)CC1 | -3%
COc1ccc(-c2nnc(SCc3cccc(Cl)c3)o2)cc1 | 44%
COCCCNC(=O)C1c2ccccc2C(=O)N(c2ccccc2)C12CCCCC2 (stereo not given) | -22%
O=C(COc1ccccc1)Nc1ccc2ncnc(N3CCCCC3)c2c1 | i
CCS(=O)(=O)N1CCCC(C(=O)NCc2ccncc2)CCNC(=O)CC1 (stereo not given) | 35%
Cc1nnc([C@H]2CCN(C3CCN(C)CC3)C2)o1 | 6%[44.1 µM]
COC(=O)[C@@H]1Cc2ncn(Cc3ccc(Cl)cc3)c2CN1S(=O)(=O)c1ccc(NC(C)=O)cc1 | -7%
CC(=O)c1ccc(N2CCN(C(=O)CCCCn3c(=O)[nH]c4ccccc4c3=O)CC2)cc1 | 5.6µM*

Bioassay records deposited in PubChem BioAssay by National Center for Advancing Translational Sciences (NCATS).
